# Bioassay records from PubChem.
# USP30 inh: blocks human USP30 ubiquitin-rhodamine cleavage | Q70CQ3 | purified USP30, Ub-rhodamine cleavage fluorescence | inhibition, % at 25 µM | actives 5.3% (n = 47,000) | AID 1645860
# USP17 block: blocks human USP17 ubiquitin-rhodamine cleavage | A8MUK1 | AID 1645855 | actives 6.5% (n = 47,000) | purified USP17, Ub-rhodamine cleavage fluorescence, 3 h | inhibition, % at 50 µM
# Target sequence (A8MUK1 whole entry, looked up): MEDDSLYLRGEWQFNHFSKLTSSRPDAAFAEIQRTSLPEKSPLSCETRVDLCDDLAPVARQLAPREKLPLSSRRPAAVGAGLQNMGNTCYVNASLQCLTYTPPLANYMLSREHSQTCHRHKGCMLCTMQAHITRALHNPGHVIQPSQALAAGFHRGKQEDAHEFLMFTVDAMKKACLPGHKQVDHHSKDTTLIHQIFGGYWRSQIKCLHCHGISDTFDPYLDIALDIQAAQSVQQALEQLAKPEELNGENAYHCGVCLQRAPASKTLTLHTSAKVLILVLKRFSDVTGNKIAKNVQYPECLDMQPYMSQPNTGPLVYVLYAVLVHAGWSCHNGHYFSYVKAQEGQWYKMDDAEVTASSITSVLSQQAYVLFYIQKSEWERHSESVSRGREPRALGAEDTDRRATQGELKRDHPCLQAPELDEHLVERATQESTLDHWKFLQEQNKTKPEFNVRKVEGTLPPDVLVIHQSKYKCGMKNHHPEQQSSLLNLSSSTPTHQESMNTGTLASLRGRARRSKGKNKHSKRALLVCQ
# * = called active by the depositor; i = inactive; x = no result given. This is a sample that favours compounds with a hit; in the whole collection about 9.6% have one here. No stated cut-off is given here; in the data, active means inhibition above about 30%; inactive means the rest.
SMILES,USP30 inh,USP17 block
CC(C)(C)OC(=O)NC(Cc1cn(C=O)c2ccccc12)C(=O)O (stereo not drawn),14,5
C/C=C\C(=O)O[C@@H]1C[C@H]2O[C@@H]3C=C(C)[C@@H]4O[C@@H]4[C@]3(C)[C@]1(C)[C@]21CO1,-43,-16
CCCCOc1ccc(-c2cc3c(N4CCN(CC)CC4)nccn3n2)cc1,-62,-24
CC(=O)N1CCN(Cc2nc(-c3ccc(N4CCCCC4)nc3)no2)CC1,-9,-3
O=C(/C=C/c1ccc2c(c1)OCO2)NCCCn1ccnc1,27,3
O=C(NCc1noc(-c2ccccc2)n1)c1ccc(-c2noc(C3CC3)n2)cc1,13,32*
CCc1ccc(CN2CCC3(CC2)CCN(c2cncnc2)C3=O)o1,x,-13
COc1ccc(NC(=O)c2ccco2)cc1NC(=O)COc1ccc(Cl)cc1Cl,-5,-2
CCC(C)n1c(SCC(=O)Nc2cc(OC)c([N+](=O)[O-])cc2C)nnc1-c1cccc(S(=O)(=O)N2CCOCC2)c1 (stereo not drawn),26,-2
O=C(NCc1ccc(Cl)cc1)NCc1cnn2ccccc12,39*,29
O=C(NCc1ccc(Cl)cc1)Nc1cccc2ccccc12,35*,68*
CCN1C[C@H]2CN(C)c3ccccc3[C@@H]2N(C(=O)COC)CCC1=O,x,-13
O=C(Cc1ccc(Cl)c(Cl)c1)Nc1cccc2ncccc12,-143,27
CC1CN(CC(=O)NCc2ccccc2)c2ccccc2S1 (stereo not drawn),-12,-2
CCCCCC(=O)Nc1cc(=O)[nH]c2nc(CCc3ccccc3)nn12,-33,18
Cc1ccc(NC(=O)c2cc(=O)c3ccccc3o2)cc1S(=O)(=O)N1CCOCC1,35*,7
Cc1noc(-c2cc(=O)n(CC(=O)NCc3ccccc3)c3ccccc23)n1,6,53*
O=C(c1ccc2cc[nH]c2c1)N1CCC2(CC1)N=C(c1ccccc1)NO2,-42,34*
CC(NCCc1ccc(Cl)cc1)c1nc2scc(-c3ccccc3)c2c(=O)[nH]1 (stereo not drawn),-24,35*
CCc1ccccc1NS(=O)(=O)c1ccc2c(c1)NC(=O)CC(C)S2 (stereo not drawn),15,7
O=C(COc1ccccc1C(=O)Nc1ccccc1)Nc1ccc2[nH]c(=O)[nH]c2c1,-27,38*
CN1CCN(C2(CNC(=O)COc3ccccc3[N+](=O)[O-])CCCCC2)CC1,-15,-24
CC(C)Cc1nc2sc3c(SCC(=O)N4CCCCC4)ncnc3c2c2c1CCC2,15,2
O=C(NCc1cccc(F)c1)C1Oc2ccccc2NC1=O (stereo not drawn),-4,x
COc1ccc(NC(=O)CN2C(=O)c3ccccc3Sc3ccc(C(=O)N4CCCC4)cc32)c(OC)c1,49*,55*
SMILES,USP30 inh,USP17 block
CC[C@@H](C(=O)[C@@H](C)[C@@H](O)[C@H](C)CCc1ccc(C)c(O)c1C(=O)O)[C@@H]1O[C@](CC)([C@H]2CC[C@](O)(CC)[C@H](C)O2)C[C@@H]1C,60*,56*
Cc1ccc2[nH]c3c(N4CCSCC4)ncnc3c2c1,1,-6
Cc1ccc(NC(=O)N2CCN(c3cnn4c(C5CC5)nnc4c3)CC2)cc1,2,-1
Cc1ccccc1C(=O)Nc1ccc(-n2nnc(C(=O)N3CCCC3)n2)cc1,5,7
Cc1sc(NC(=O)CN2CCc3ccccc3C2)nc1-c1ccc2c(c1)CCN2C(=O)C1CCCCC1,-76,54*
COc1cnc(CSc2ccccc2)cc1OCC(=O)Nc1ccccc1F,25,36*
COc1ccc(CSc2nc3ccncc3n2CC(=O)Nc2ccc(C)cc2C)cc1,84*,72*
O=c1[nH]c(=O)n(Cc2ccccc2)c2c1CN(Cc1ccccc1)CN2,-8,15
Cc1ccc(F)cc1S(=O)(=O)N1CCC(c2nc(-c3ccnnc3)no2)CC1,28,5
Cc1ccc(NCc2cc3c(C(C)(C)C)nn(-c4ccc(Cl)cc4)c3[nH]c2=O)cc1,-58,62*
Cc1cc(C)n2cc(-c3sccc3Cl)c(C#N)c2n1,-75,33*
CCOC(=O)c1cnn(-c2nc(-c3ccccc3)c(S(=O)(=O)c3ccc(Cl)cc3)s2)c1C(F)(F)F,20,14
c1ccc(-c2cnc3sc(NCCc4ccccn4)nn23)cc1,-1,-8
O=c1c(-c2ccc(O)c(O)c2)coc2cc(O)ccc12,-70,-43
O=C(Oc1ccc2cc(-c3ccc4ccccc4n3)c(=O)oc2c1)C1CCCCC1,-14,0
CCOC(=O)Cc1c(C)nc2c(-c3ccccc3)c(C)nn2c1C,-18,-1
CC1CCN(S(=O)(=O)c2c[nH]c(-c3nnc(C(=O)N4CCCC4)o3)c2)CC1,47*,28
Cc1cc(=O)c2c(O)oc(O)c3c(O)cc(=O)c1c32,-118,68*
COc1cccc(C2CCNc3ccccc3N2)c1 (stereo not drawn),-134,36*
COc1cccc2[nH]c(C(=O)N3CCC(n4c(C)nc5cccnc54)CC3)cc12,0,-4
CC(C)OC(=O)c1cc2c(ccn2C)n1CC(=O)N(C)C,i,-107
Cn1c(CCN2CCCCC2)nc2cc(NC(=O)COc3ccc(Cl)cc3)ccc21,0,-5
CC(C)(O)[C@@H]1CC[C@](C)([C@H]2CC3(CCN(C(=O)c4cccc(F)c4)CC3)CO2)O1,0,-5
Cc1sc(NC(=O)c2cccnc2)nc1-c1ccc2c(c1)NC(=O)CO2,24,13
COc1cccc(N2CC(NC(=O)Cc3ccc(F)cc3)CC2=O)c1 (stereo not drawn),3,-4
SMILES,USP30 inh,USP17 block
Cc1nc2ccccc2nc1SCC(=O)Nc1ccc(F)cc1F,x,3
N#Cc1ccccc1Sc1ccccc1C(=O)Nc1ccc(Cl)cc1,4,0
Cc1nc2ccccc2c(=O)n1-c1cccc(NC(=O)c2ccccc2F)c1,-6,15
Cc1cc(C)c(NC(=O)CS(=O)(=O)c2cn(CC(=O)N3CCC(C)CC3)c3ccccc23)c(C)c1,13,2
O=C(c1ccc2ccccc2c1)c1cn(-c2ccc(F)c(Cl)c2)nn1,12,11
CCOc1ccccc1C(=O)NCc1cnn2ccccc12,-1,-6
CCCCN(C)C(=O)Cn1c(C2CC(=O)N(Cc3ccc(F)cc3)C2)nc2ccccc21 (stereo not drawn),5,48*
CCOC(=O)N1CCN(S(=O)(=O)c2ccc(C(=O)Nc3ccc(OC)c4ccccc34)cc2)CC1,28,29
CCn1cc(C(=O)N2CCC[C@@H]3NC(=O)c4ccccc4OCC/C=C/C[C@@H]32)cn1,3,5
Cc1ccc(N2C(=O)CN(S(C)(=O)=O)CC2(C)C(=O)NC2CCCC2)c(C)c1 (stereo not drawn),17,14
Cc1ccc(CNS(=O)(=O)c2cc3n(c2)CCCNC3=O)o1,-125,-45
O=C(c1nc2c(s1)CCCN2C(=O)c1cccnc1)N1CCCC1,15,13
CC(=O)c1cccc(NC(=O)C2CCCN2S(=O)(=O)c2ccccc2F)c1 (stereo not drawn),10,0
COc1ccccc1C(=O)Nc1ccc(-c2nc3ccccc3o2)c(O)c1,15,14
O=C(CCCCn1c(=O)c2ccccc2n(Cc2ccccc2F)c1=O)NCCc1ccccc1,0,56*
